Conditions in all cases: Compound concentration 20.0 uM
The target of test [1] is Tyrosine-protein kinase ABL1 (Homo sapiens) (UniProt P00519).
Test [2] deals with Bromodomain-containing protein 4 (Homo sapiens) (UniProt O60885).
The target of test [3] is Cyclin-dependent kinase 2 (Homo sapiens) (UniProt P24941).
Test [4] deals with Casein kinase I isoform delta (Homo sapiens) (UniProt P48730).
Test [5] addresses Glycogen synthase kinase-3 beta (Homo sapiens) (UniProt P49841).
For test [6], the target named is Mitogen-activated protein kinase 1 (Homo sapiens) (UniProt P28482).
Mitogen-activated protein kinase 1 (Homo sapiens), sequence (P28482 whole entry): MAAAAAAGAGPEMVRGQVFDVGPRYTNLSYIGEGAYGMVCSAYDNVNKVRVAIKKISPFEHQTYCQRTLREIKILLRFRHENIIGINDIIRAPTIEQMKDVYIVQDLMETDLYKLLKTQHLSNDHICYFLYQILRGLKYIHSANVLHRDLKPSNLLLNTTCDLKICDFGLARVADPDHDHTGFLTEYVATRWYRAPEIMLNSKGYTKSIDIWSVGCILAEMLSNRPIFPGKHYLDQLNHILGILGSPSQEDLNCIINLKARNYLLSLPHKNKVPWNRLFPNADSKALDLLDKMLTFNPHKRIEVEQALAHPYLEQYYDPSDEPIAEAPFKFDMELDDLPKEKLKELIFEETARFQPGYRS
The target in test [7] is T1, Aurora kinase A (Homo sapiens) (UniProt O14965).
T1 sequence (whole entry): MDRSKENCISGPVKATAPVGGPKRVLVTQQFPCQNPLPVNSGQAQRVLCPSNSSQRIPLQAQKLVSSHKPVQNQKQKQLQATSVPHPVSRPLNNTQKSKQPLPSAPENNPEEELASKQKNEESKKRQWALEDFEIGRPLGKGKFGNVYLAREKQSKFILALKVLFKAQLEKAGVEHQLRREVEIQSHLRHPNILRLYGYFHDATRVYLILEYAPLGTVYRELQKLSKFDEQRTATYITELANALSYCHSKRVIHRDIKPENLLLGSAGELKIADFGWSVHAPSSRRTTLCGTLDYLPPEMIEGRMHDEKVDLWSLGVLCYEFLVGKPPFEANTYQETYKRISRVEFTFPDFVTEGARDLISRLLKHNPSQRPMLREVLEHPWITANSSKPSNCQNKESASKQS

In test [8] the target is T2, Transcription intermediary factor 1-alpha (Homo sapiens) (UniProt O15164).
T2 sequence (whole entry): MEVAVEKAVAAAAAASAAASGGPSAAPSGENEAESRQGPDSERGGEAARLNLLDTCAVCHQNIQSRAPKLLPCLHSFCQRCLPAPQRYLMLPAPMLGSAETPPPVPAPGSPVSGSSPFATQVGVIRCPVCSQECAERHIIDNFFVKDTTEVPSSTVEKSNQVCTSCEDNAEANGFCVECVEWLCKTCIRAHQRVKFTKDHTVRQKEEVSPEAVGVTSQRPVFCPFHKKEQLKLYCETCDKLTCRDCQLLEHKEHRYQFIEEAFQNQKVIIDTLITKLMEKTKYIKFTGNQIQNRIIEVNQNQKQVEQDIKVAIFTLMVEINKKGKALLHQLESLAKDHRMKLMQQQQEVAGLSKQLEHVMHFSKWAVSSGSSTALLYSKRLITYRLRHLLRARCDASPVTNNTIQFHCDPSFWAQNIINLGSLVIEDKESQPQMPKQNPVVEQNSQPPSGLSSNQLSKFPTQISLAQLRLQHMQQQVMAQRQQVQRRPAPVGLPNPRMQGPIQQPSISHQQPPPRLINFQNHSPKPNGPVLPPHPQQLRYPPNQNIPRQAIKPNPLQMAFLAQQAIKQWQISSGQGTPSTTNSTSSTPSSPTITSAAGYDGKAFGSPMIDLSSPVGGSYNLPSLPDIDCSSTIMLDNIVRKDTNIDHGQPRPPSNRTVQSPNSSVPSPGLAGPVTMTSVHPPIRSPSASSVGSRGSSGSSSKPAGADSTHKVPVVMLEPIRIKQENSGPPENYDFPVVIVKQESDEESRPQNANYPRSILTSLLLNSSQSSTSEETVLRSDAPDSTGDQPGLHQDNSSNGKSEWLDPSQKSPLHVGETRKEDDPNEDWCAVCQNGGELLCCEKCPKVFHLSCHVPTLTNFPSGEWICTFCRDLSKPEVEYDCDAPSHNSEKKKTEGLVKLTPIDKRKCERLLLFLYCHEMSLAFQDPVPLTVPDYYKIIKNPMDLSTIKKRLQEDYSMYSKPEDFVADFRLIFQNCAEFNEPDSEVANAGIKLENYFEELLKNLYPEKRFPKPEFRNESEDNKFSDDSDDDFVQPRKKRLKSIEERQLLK

Tyrosine-protein kinase ABL1 (Homo sapiens), sequence (P00519 whole entry): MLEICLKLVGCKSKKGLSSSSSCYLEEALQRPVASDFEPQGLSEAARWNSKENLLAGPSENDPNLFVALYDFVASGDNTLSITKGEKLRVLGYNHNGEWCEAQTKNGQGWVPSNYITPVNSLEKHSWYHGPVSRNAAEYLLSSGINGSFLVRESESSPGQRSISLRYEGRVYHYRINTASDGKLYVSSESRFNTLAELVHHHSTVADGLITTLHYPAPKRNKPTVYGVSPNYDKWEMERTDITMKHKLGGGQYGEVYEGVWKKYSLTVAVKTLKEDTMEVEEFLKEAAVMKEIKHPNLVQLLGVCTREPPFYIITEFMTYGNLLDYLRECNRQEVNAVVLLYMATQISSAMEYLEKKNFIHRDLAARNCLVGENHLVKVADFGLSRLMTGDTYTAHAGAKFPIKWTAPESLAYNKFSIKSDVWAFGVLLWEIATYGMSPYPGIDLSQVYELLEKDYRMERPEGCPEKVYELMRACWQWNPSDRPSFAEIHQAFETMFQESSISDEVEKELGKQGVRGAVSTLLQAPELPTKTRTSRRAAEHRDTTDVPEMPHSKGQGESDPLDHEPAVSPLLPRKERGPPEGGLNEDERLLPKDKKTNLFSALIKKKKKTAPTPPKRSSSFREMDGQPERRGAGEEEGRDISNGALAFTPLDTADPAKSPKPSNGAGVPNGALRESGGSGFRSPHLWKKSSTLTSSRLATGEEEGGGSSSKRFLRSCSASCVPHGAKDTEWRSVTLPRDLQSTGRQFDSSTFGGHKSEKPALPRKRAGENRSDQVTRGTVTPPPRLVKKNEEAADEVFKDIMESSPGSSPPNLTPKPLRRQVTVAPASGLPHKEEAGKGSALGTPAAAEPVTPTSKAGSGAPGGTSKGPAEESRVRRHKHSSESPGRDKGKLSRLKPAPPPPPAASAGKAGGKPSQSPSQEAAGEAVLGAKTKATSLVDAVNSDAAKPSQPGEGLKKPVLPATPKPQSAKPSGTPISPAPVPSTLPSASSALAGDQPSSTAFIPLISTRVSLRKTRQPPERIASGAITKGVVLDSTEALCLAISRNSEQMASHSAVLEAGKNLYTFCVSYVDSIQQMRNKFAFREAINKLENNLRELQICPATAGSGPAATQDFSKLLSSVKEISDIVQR
Casein kinase I isoform delta (Homo sapiens), sequence (P48730 whole entry, looked up, canonical isoform): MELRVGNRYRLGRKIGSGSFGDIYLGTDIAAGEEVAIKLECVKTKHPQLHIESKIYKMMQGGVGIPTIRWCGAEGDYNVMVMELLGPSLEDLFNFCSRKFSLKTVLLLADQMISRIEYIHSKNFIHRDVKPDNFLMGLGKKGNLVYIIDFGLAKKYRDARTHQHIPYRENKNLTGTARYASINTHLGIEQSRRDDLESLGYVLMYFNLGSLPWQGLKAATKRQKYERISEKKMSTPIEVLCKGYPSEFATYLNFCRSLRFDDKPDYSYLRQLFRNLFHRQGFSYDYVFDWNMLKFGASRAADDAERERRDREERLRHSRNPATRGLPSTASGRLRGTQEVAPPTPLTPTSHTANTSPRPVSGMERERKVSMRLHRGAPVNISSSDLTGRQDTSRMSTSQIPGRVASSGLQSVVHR
Glycogen synthase kinase-3 beta (Homo sapiens), sequence (P49841 whole entry, looked up): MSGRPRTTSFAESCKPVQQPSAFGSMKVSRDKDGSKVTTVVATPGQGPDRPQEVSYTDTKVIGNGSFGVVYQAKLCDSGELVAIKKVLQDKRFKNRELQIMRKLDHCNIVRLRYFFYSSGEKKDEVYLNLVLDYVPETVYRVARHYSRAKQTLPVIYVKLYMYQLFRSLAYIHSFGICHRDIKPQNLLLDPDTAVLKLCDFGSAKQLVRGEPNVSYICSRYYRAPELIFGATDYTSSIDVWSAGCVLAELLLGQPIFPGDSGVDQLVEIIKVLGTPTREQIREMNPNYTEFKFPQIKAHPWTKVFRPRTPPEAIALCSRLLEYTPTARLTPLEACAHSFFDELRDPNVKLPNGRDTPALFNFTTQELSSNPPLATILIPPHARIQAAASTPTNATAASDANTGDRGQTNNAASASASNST

For `COc1cc(O)cc(CN2CCc3c(cc(Cn4ccn(C)c4=N)cc3-c3ccc(F)cc3C)C2=O)c1`, the ΔTm in test [1] was 0.41 °C; in test [2], -3.72 °C; in test [3] it was -0.56 °C; in test [4], -0.83 °C; in test [5] it was -0.55 °C; in test [6], 0.04 °C. Also, the ΔTm in test [7] is -2.93 °C; in test [8], -1.53 °C.

Take `CC(C)CCn1c(CN2CCN(C(=O)C3CC3)CC2)nc2c1c(=O)n(C)c(=O)n2C`: the ΔTm in test [1] is 0.68 °C; in test [2], -2.93 °C; in test [3] it was 0.17 °C; in test [4], -0.39 °C; in test [5], -0.45 °C; in test [6] it was 0.11 °C. The ΔTm in test [7] is -2.45 °C; in test [8], 0.08 °C.

For the compound `Cc1cc(C(=O)N2CCN(C3CN(C(=O)c4ccc(-c5ccccc5)cc4)C3)CC2)no1`, the ΔTm in test [1] is 0.78 °C; in test [2], -2.08 °C; in test [3], -0.01 °C; in test [4], 0.33 °C; in test [5], 0 °C; in test [6] it was 0.28 °C. Besides, the ΔTm was 0 °C in test [7] and -0.09 °C in test [8].

With `O=C(O)CCNc1cc(N2CCc3ccccc3CC2)nc(-c2cccnc2)n1`, the ΔTm in test [1] was 0.76 °C; in test [2], -1.28 °C; in test [3], 0.04 °C; in test [4] it was 0.2 °C; in test [5] it was -0.02 °C; in test [6], -0.29 °C. Besides, the ΔTm in test [7] was 2.29 °C; in test [8] it was -0.51 °C.

Regarding `CCCCCCCCCCCCC/C=C/[C@@H](O)[C@H](CO)NC(=O)CBr`, the ΔTm is 0.2 °C in test [1]; -6.16 °C in test [2]; -4.16 °C in test [3]; -9.74 °C in test [4]; -9.26 °C in test [5]; 0.47 °C in test [6]. The ΔTm was -14.4 °C in test [7] and -2.18 °C in test [8].

With `O=c1[nH][nH]c(=O)c2cc(OCC3CCCCC3)ccc12`, the ΔTm is 2.06 °C in test [1]; -1.15 °C in test [2]; 1.01 °C in test [3]; -0.01 °C in test [4]; 2.16 °C in test [5]; 0.61 °C in test [6]. The ΔTm in test [7] was -0.19 °C; in test [8] it was 1.88 °C.

Turning to `Cc1sc(C(=O)c2cncnc2N[C@@H]2C[C@H](COS(N)(=O)=O)[C@@H](O)C2)cc1[C@@H]1NCCc2ccc(Cl)cc21`, the ΔTm in test [1] is 0.03 °C; in test [2], -0.2 °C; in test [3] it was -0.03 °C; in test [4], -0.1 °C; in test [5] it was -1.26 °C; in test [6], 0.53 °C. Further, the values for the ΔTm in test [7] and in test [8] were -1.12 °C and 0.42 °C, respectively.

`NCCOCCOCCNC(=O)Cc1ccc(Nc2nc(NCc3ccc(F)cc3)nc(NCC3CCCCC3)n2)cc1`: the shift in melting temperature (ΔTm) is 0.61 °C in test [1]; -3.77 °C in test [2]; 0.63 °C in test [3]; 0.54 °C in test [4]; 0 °C in test [5]; 0.37 °C in test [6]. Further, the ΔTm in test [7] is -2.14 °C; in test [8], -0.27 °C.

In the case of `CNC(=O)c1cc(Nc2ccnc(Nc3ccc(CCNC(=O)OC(C)(C)C)cc3)n2)n[nH]1`, the ΔTm in test [1] was 0.52 °C; in test [2] it was -6.4 °C; in test [3], -0.49 °C; in test [4] it was 0.55 °C; in test [5] it was -1.3 °C; in test [6], -12.3 °C. Further, the ΔTm in test [7] is -0.62 °C; in test [8], 0.91 °C.

With `c1cncc(-c2cnn[nH]2)c1`, the ΔTm in test [1] was 0.48 °C; in test [2] it was -1.91 °C; in test [3] it was -0.01 °C; in test [4] it was -0.01 °C; in test [5] it was -0.3 °C; in test [6], 0.24 °C. In addition, the ΔTm in test [7] was -1.49 °C; in test [8] it was -0.2 °C.

As to `O=C(N(CCc1ccccc1)C1CCCCC1)n1ncc(-c2ccc(OC(F)(F)F)cc2)n1`, the shift in melting temperature (ΔTm) in test [1] was -0.68 °C; in test [2], -2.75 °C; in test [3], 0.18 °C; in test [4], 0.03 °C; in test [5], -3.35 °C; in test [6], 0.11 °C. Besides, the thermal shift (ΔTm) in test [7] is -1.75 °C; in test [8], 0.14 °C.

For `CN1CCN(c2nc(-c3ccc(C(=O)NC4(C(=O)NCC#N)CCCCC4)cc3)cs2)CC1`, the ΔTm in test [1] was 0.26 °C; in test [2], -0.96 °C; in test [3], 0.12 °C; in test [4] it was -0.06 °C; in test [5] it was -0.33 °C; in test [6] it was -1.88 °C. Besides, the ΔTm was -0.41 °C in test [7] and -0.66 °C in test [8].

Turning to `CCCC[C@]1(CC)CS(=O)(=O)c2cc(CNC(CC(=O)O)CC(=O)O)c(OC)cc2[C@@H](c2ccccc2)N1`, the ΔTm was 0.44 °C in test [1]; 0.52 °C in test [2]; -0.44 °C in test [3]; -0.45 °C in test [4]; -0.88 °C in test [5]; 0.14 °C in test [6]. For the same compound, the ΔTm in test [7] was -1.84 °C; in test [8], 0.38 °C.

For `Cc1cc2cc(NS(=O)(=O)c3ccc(C#N)cc3)ccc2n(C)c1=O`, the ΔTm is 0.57 °C in test [1]; -0.91 °C in test [2]; 0.09 °C in test [3]; 0.09 °C in test [4]; 0.03 °C in test [5]; -3 °C in test [6]. The ΔTm in test [7] was -1.09 °C; in test [8], 0.17 °C.

`CNC(=O)N1CCc2c(c(N3CCCc4cc(-c5cnn(C)c5)c(C(F)F)cc43)nn2C2CCOCC2)C1`: the ΔTm in test [1] was 0.09 °C; in test [2] it was 1.4 °C; in test [3], 0.2 °C; in test [4], 0.34 °C; in test [5], -0.47 °C; in test [6], -0.36 °C. Besides, the ΔTm in test [7] is -1.06 °C; in test [8] it was -2.05 °C.

For `COc1cc2c(cc1OC)[C@H]1C[C@@H](OC(=O)[C@@H](N)C(C)C)[C@H](CC(C)C)CN1CC2`, the ΔTm in test [1] is 0.26 °C; in test [2] it was 1.87 °C; in test [3], 0.58 °C; in test [4], -0.31 °C; in test [5] it was -0.94 °C; in test [6], 0.3 °C. Besides, the ΔTm in test [7] is -1.54 °C; in test [8], 0.19 °C.

Take `CC(C)c1ccc(C(=O)N=C(N)N)cc1S(C)(=O)=O`: the ΔTm was 0.77 °C in test [1]; -2.81 °C in test [2]; 0.03 °C in test [3]; -0.25 °C in test [4]; -0.76 °C in test [5]; 0.04 °C in test [6]. The results for the ΔTm in test [7] and in test [8] were -2.37 °C and -0.41 °C, respectively.

For the compound `N[C@H](C(=O)O)[C@H](OCc1cccc(NC(=O)c2ccc(C(F)(F)F)cc2)c1)C(=O)O`, the ΔTm in test [1] is 0.24 °C; in test [2], -3.61 °C; in test [3] it was -0.09 °C; in test [4] it was -0.32 °C; in test [5], -0.8 °C; in test [6], 0.12 °C. The ΔTm in test [7] was -2.5 °C; in test [8], 0.13 °C.

Turning to `Cn1nc2c(=O)n(CC3(O)CCN(C(=O)C[C@H](c4ccccc4)C(F)(F)F)CC3)cnc2c1-c1ccc(CN)cc1`, the ΔTm in test [1] was 0.68 °C; in test [2] it was -2.51 °C; in test [3], 0.12 °C; in test [4], -0.82 °C; in test [5], -0.57 °C; in test [6] it was 0.17 °C. For the same compound, the values for the ΔTm in test [7] and in test [8] were -1.86 °C and -0.47 °C, respectively.

As to `CC(C)C(=O)SCCCCCCC(=O)Nc1nc(-c2ccccc2)cs1`, the ΔTm in test [1] is 0.63 °C; in test [2] it was -1.46 °C; in test [3], 0.18 °C; in test [4], 0.04 °C; in test [5] it was 1.11 °C; in test [6], -0.16 °C. In addition, the ΔTm in test [7] was -0.57 °C; in test [8] it was -0.48 °C.

As for `NC(=O)C(CCCN=C(N)CCl)NC(=O)c1ccccc1` (stereo not drawn), the ΔTm in test [1] was 0.36 °C; in test [2], -3.15 °C; in test [3], 0.18 °C; in test [4], -0.56 °C; in test [5], 0.08 °C; in test [6], 0.22 °C. The ΔTm is -2.39 °C in test [7] and 1.03 °C in test [8].

One may read the ΔTm as the shift of the melting midpoint relative to a reference.

The record behind these values is ChEMBL document CHEMBL5724796, “Tm Shift (DSF) assay results for EUbOPEN Chemogenomics Library” (2024).
